Compounds without any hit were thinned out: in the full panel of roughly 83,000, 20% have a hit.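 A percent growth of 40 corresponds to 60% growth inhibition; 0 means no net growth; -100 means all cells died. Active threshold: below 10.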 Calls of active or inactive are those of the source.
Test system: NCI/ADR-RES ovarian
Test: NCI-60 one-dose screen, 48 h (100 = growth as untreated, 0 = no growth, -100 = all killed)
Settings: 10 µM unless noted
Protocol: Growth inhibition of the NCI/ADR-RES human […] tumor cell line is measured as a screen for anti-cancer activity. Cells are grown in 96 well plates and exposed to the test compound for 48 hours. Compounds are tested at a single concentration, which is 10^-5 M for most compounds. The reported endpoint is percent growth (GI% or GIPRCNT), where numbers from 0 - 100% represent growth inhibition, and numbers from -100% - 0 represent cell death. For example, a value of 40 represents 60% growth inhibition. A value of 0 means no net growth occurred over the course of the experiment. A value of -40 indicates 40% of cells at the beginning of the experiment died by the end of the experiment. A value of -100 means all cells are dead at the end of the experiment.
NCI-60 Human Tumor Cell Lines Screen was performed using the standard one-dose NCI protocol, which is described in more detail at https://dtp.cancer.gov/discovery_development/nci-60/default.htm.
Compounds with GIPRCNT values below 10 were considered active. Activity score was based on GIPRCNT using the following formula: […]
Score is 0 for GIPRCNT values of 100 or above, 50 for GIPRCNT values of 0, and 100 for GIPRCNT values of -100.

Row | Structure (SMILES) | growth
1 | COc1ccc(C2=NN(c3nc(-c4ccc(OC)cc4)c(C#N)c(=O)n3C)C(=O)CC2)cc1 | 101% (inactive)
2 | Cn1cc(-c2csc(-c3cn(CCNC(=O)OC(C)(C)C)c4ccccc34)n2)c2cccnc21 | 56% (inactive)
3 | COC(=O)C(N)CSC(c1ccccc1)(c1ccccc1)c1ccccc1 (stereo not given) | 68.4% (inactive)
4 | Oc1ccccc1/C=N\NC(=S)Nc1ccc(F)cc1 | -2.4% (active)
5 | COc1ccc2c(c1)C/C(=C\c1cc(-c3cc(OC)c(OC)c(OC)c3)n[nH]1)C2=O | 83.4% (inactive)
6 | Cc1cc2nc3c4cc([N+](=O)[O-])cc([N+](=O)[O-])c4n(CCN(C)C)c3nc2cc1C | 57.8% (inactive)
7 | O=[N+]([O-])c1cccc(/C=N\Nc2ccccc2)c1 | 48.7% (inactive)
8 | Cc1ccncc1C(=O)O | 96.8% (inactive)
9 | CC1(C)C(=O)CC[C@]2(C)[C@H]3C(=O)C=C4[C@@H]5C[C@@](C)(C(=O)NCCNCCN)CC[C@]5(C)CC[C@@]4(C)[C@]3(C)CC[C@@H]12 | 102% (inactive)
10 | C=C(C)[C@@H]1CC[C@]2(C(=O)N3CCN(CC)CC3)CC[C@]3(C)[C@H](CC[C@@H]4[C@@](C)(CCC(=O)N5CCN(CC)CC5)[C@H](C(=C)C)CC[C@]43C)[C@@H]12 | 67.6% (inactive)
11 | Brc1ccc2[nH]cc(-c3nc(-c4c[nH]c5ncccc45)cs3)c2c1 | 32.7% (inactive)
12 | Cc1cc2nc3c4cc(Cl)ccc4n(CCN(C)C)c3nc2cc1C | 13.6% (inactive)
13 | Brc1ccc(Cn2nnnc2-c2ccn(-c3ccccc3)n2)cc1 | 27.5% (inactive)
14 | COc1ccc(-c2cc(/C=C/C(=O)c3ccc(OC)c(OC)c3)[nH]n2)cc1 | -0.366% (active)
15 | Cn1cc(-c2nc(-c3c[nH]c4ncccc34)cs2)c2cc(Br)ccc21 | 75% (inactive)
16 | CCOC(=O)C1OC1(c1ccccc1)c1ccccc1 (stereo not given) | 105% (inactive)
17 | CC1(C)C(=O)/C(=C\c2cccnc2)C[C@]2(C)[C@H]3CC[C@@H]4[C@@H](C(=O)/C=C/c5ccncc5)CC[C@@]4(C)[C@]3(C)CC[C@@H]12 | -0.549% (active)
18 | N=C(N)c1ccc(-c2ccc(-c3cc(F)cc(F)c3)o2)nc1 | 94.6% (inactive)
19 | CN(CSc1ccc(Cl)cc1)c1ccc(CSc2ccc(Cl)cc2)cc1 | 91.7% (inactive)
20 | O=C1CN(c2ccccc2)C(=O)C1C(=O)Nc1ccc(Cl)c(Cl)c1 (stereo not given) | 21.6% [100 µM] (inactive)

Row | Structure (SMILES) | growth
21 | CC(=O)O[C@H]1CC[C@]2(C)[C@H]3CC=C4[C@@H]5[C@H](C)[C@@H](C)CC[C@]5(C(=O)NCCNCCNCCN)CC[C@@]4(C)[C@]3(C)CC[C@H]2C1(C)C | 89.8% (inactive)
22 | COc1ccc(-c2cc(=O)oc3ccc(Cl)cc23)cc1F | 6.24% (active)
23 | COc1ccc2c(c1)c(-c1nc(-c3cn(C)c4ncccc34)cs1)cn2CCCN1CCCCC1 | 69.5% (inactive)
24 | N#Cc1c(-c2ccco2)nc2c(c(-c3ccccc3)nn2-c2ccccc2)c1-c1ccc(O)cc1 | 76.4% (inactive)
25 | CC1=CC(=O)N(c2cccc3c(N4C(=O)C=C(C)C4=O)cccc23)C1=O | 78.3% (inactive)
26 | COc1cc(/C=C/c2cc(/C=C/c3ccc(O)c(OC)c3)n(-c3ccc(Cl)cc3)c(=O)n2)ccc1O | 96.5% (inactive)
27 | Cc1cc2nc3c4cc(N)ccc4n(CCN(C)C)c3nc2cc1C | 2.88% (active)
28 | CCCCC[C@H]1CC=C2C(=O)C(Cl)=C[C@@H]2CC=CCCCC(=O)O[C@@H](CCCCC)CC=C2C(=O)C(Cl)=C[C@@H]2CC=CCCCC(=O)O[C@@H](CCCCC)CC=C2C(=O)C(Cl)=C[C@@H]2CC=CCCCC(=O)O1 | 96.2% [8 µM] (inactive)
29 | O=C(NC1=CC(=O)c2ccccc2C1=O)c1ccccc1 | 16.6% (inactive)
30 | CCN1CCN(C(=O)[C@@]2(C)CC[C@]3(C)CC[C@]4(C)C(=CC(=O)[C@@H]5[C@@]6(C)CC[C@H](OC7C[C@@H](O)[C@@H](O)C(C)O7)C(C)(C)[C@@H]6CC[C@]54C)[C@@H]3C2)CC1 (stereo not given in full) | 47% (inactive)
31 | O=C1c2ccccc2NC(c2cn(-c3ccccc3)nc2-c2cccs2)N1Cc1ccccc1 (stereo not given) | 73.2% (inactive)
32 | Cc1ccc(-c2nc([P+](c3ccccc3)(c3ccccc3)c3ccccc3)c(N3CCOCC3)o2)cc1 | 86% (inactive)
33 | O=C1c2ccccc2NC(c2cn(-c3ccccc3)nc2-c2cccnc2)N1Cc1ccccc1 (stereo not given) | 97.3% (inactive)
34 | NS(=O)(=O)c1ccc(CCNC(=O)/C=C/c2ccc(Cl)cc2)cc1 | 103% (inactive)
35 | COc1cc(-c2cc(-c3nc4cc(Cl)c(Cl)cc4[nH]3)[nH]n2)cc(OC)c1OC | 39.1% (inactive)
36 | NC1=NN(c2ccccc2)C(=O)/C1=C/c1ccc(Cl)cc1 | 103% (inactive)
37 | Nc1c(C(=O)Nc2cccc(Br)c2)sc2nc3c(cc12)C(=O)CCC3 | 26.9% (inactive)
38 | COC(=O)[C@]12CC[C@@H](C)[C@H](C)[C@@H]1C1=CC(=O)[C@@H]3[C@@]4(C)C[C@@H](O)[C@H](O)[C@@]5(C)COC(=C45)C[C@@]3(C)[C@]1(C)CC2 | 20.8% (inactive)
39 | COc1cc2c(cc1OC)C(=O)/C(=C/c1cc(-c3ccc4c(c3)OCO4)n[nH]1)C2 | -15% (active)
40 | Cc1nnc2nc(N)[nH]n2c1=O | 99.7% (inactive)

Reference: PubChem BioAssay (NCI)
